JMJD2A Tudor = inhibitors of human JMJD2A Tudor domain | 390,000 tested, 4.4% active | AlphaScreen JMJD2A-Tudor / H3K4me3 peptide binding | O75164 | Potency, µM (doses to about 114 µM), most hits filed as inhibitors | AID 504339; note: nearly all actives have a fitted effect of over 50% in size
GLS inhibitor = glutaminase GLS (human) inhibition | O94925 | GLS enzymatic activity, qHTS titration | Potency, µM (highest dose often 45.5 µM), hits mostly inhibitors | 410,000 tested, 0.21% active
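Glutamate formation by hKGA was monitored fluorometrically using coupled glutamate oxidase, HRP and Amplex Red. Substrate was added as 1 mM L-glutamine solution; incubation was 30 min at RT after an initial read.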
HP1b binding inh = blocks HP1-beta chromodomain binding to methylated histone tails; AlphaScreen HP1-beta / biotin-H3K9me3 peptide binding; 390,000 tested, 0.56% active; P83916; Potency, µM (series often up to 114 µM), usual class: inhibitors; note: nearly all actives have a fitted effect of over 70% in size
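AlphaScreen: HP1-beta (50 nM) preformed 30 min with biotin-H3(1-18)K9me3 peptide (50 nM) in PBS pH 7.4, 0.01% Tween-20. Compound added for 30 min at RT, then streptavidin donor/nickel chelate acceptor beads (10 ug/mL) for 30 min.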
BAZ2B block = blocks human BAZ2B | 360,000 tested, 4.4% active | Q9UIF8 | AlphaScreen BAZ2B-H3K14Ac peptide displacement | Potency, µM (top dose mostly 114 µM), actives largely listed as inhibitors | AID 504333; note: nearly all actives have a fitted effect of over 60% in size
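AlphaScreen luminescence quantifies BAZ2B engagement of H3K14Ac peptide; the protein and biotinylated peptide are both at 50 nM final, buffer PBS pH 7.4 with 0.01% Tween-20, all steps at room temperature.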
G9a inh = inhibitors of human histone lysine methyltransferase G9a; AID 504332; Q96KQ7; G9a H3K9 monomethylation, AlphaScreen, 2 h; 350,000 tested, 8.8% active; Potency, µM (highest dose often 102 µM), most hits filed as inhibitors; note: nearly all actives have a fitted effect of over 75% in size
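AlphaScreen detection with an anti-monomethyl H3K9 antibody quantified product after a 2 h room-temperature reaction containing 500 nM biotinylated H3K9 peptide, 20 µM SAM and 20 nM enzyme, which had been preincubated 15 min with compound.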
Of the large screens only hits and unclear results are named; the others gave an inactive call. Hits are enriched below; roughly 10% of the tested compounds scored in any of these assays. Calls come from the whole dose curve; as a rule, active = well fitted curve in the direction sought with a large enough effect; inconclusive = small, poorly fitted or top-dose-only effect, or another doubt; inactive = no such curve, though single readings can be large; an effect the other way counts as inactive or inconclusive.

CCN(CC)C(=O)CSc1nnc(-c2ccccc2)n1N	none
O=C(CCCn1c(=S)[nH]c2ccsc2c1=O)NCc1ccco1	JMJD2A Tudor 56.2µM, BAZ2B block inconclusive, G9a inh inconclusive
COc1ccc(C(=O)COC(=O)CCN2C(=O)C3CC=CCC3C2=O)c(OC)c1 (stereo unspecified)	none
O=C(c1cc(-c2ccccc2)nn1CC1CC(c2cccnc2)=NO1)N1CCOCC1 (stereo unspecified)	JMJD2A Tudor inconclusive (no result: BAZ2B block, G9a inh)
COc1ccccc1CN1CCN(C(=O)c2cccc3ccccc23)CC1	JMJD2A Tudor 20µM, HP1b binding inh inconclusive (no result: BAZ2B block, G9a inh)
CCOC(=O)c1cc(-c2ccc(F)cc2)n(CCC(=O)NCc2ccc(C)cc2)c1C	none
Cn1c(=S)n(C)c2ccccc21	none
O=C(CCN1C(=O)/C(=C/c2ccccc2Cl)SC1=S)Nc1ccccn1	BAZ2B block inconclusive, G9a inh 7.94µM
FC(F)(F)c1ccccc1CN1CCC(Cc2ccccc2)CC1	JMJD2A Tudor 12.6µM, HP1b binding inh inconclusive, G9a inh 22.4µM
O=S(=O)(Nc1nccs1)c1ccc(F)cc1	none (no result: G9a inh)
O=C1c2cccc3c2[C@@H](CCC3)CN1[C@@H]1CN2CCC1CC2	none (no result: JMJD2A Tudor, HP1b binding inh, BAZ2B block)
NC(=O)CC(NC(=S)NCc1ccccc1)C(=O)O (stereo unspecified)	G9a inh 71µM
O=C(NNS(=O)(=O)c1cccc(Cl)c1Cl)c1cccc(S(=O)(=O)N2CCOCC2)c1	JMJD2A Tudor inconclusive, G9a inh 32µM
Cc1ccc(C(=O)Nc2nc(C)c(C(=O)Nc3ccc4c(c3)CCC4)s2)cc1	none
O=C(Nc1ccc(Oc2ccccc2)cc1)c1ccc2nc([C@@H]3O[C@H](CO)[C@H](O)[C@H](O)[C@H]3O)[nH]c2c1	none (no result: JMJD2A Tudor, HP1b binding inh, BAZ2B block, G9a inh)
OCCNc1nc(N2CCN(c3ccccc3)CC2)nc2ccccc12	G9a inh 79µM
COc1cccc(CNC(=O)[C@@H]2CCCN2C(=O)[C@H]2CCCCN2S(=O)(=O)c2ccc(OC)c(C)c2)c1	none (no result: JMJD2A Tudor, HP1b binding inh, BAZ2B block, G9a inh)
CCOc1ccc(Br)cc1/C(C)=N\NC1=NCCN1	G9a inh 56µM
O=C(NCCc1c[nH]c2ccccc12)c1ccc(Br)o1	none (no result: BAZ2B block, G9a inh)
Cc1cc(O)c(/C=N/Nc2ccc(F)cc2)c(=O)o1	JMJD2A Tudor inconclusive, G9a inh 4.47µM
CCCCOc1ccc2c(c1)C(=O)c1cc(O)ccc1-2	JMJD2A Tudor 28.2µM, HP1b binding inh 44.7µM, BAZ2B block 35.5µM, G9a inh 31.6µM
O=C1COc2ccc(-c3csc(NCCc4ccccc4)n3)cc2N1	JMJD2A Tudor inconclusive, BAZ2B block 50.1µM, G9a inh 39.8µM
CCCN1CCN(C(=O)c2ccc3[nH]c(C)c(C)c3c2)CC1	none (no result: JMJD2A Tudor, HP1b binding inh, BAZ2B block, G9a inh)
COc1ccc2cc(/C=C/C(=O)N3CCN(CC(=O)N4CCCCCC4)CC3)ccc2c1	G9a inh 71µM
Cc1nn(CCc2n[nH]c(=S)n2-c2ccc(F)c(Cl)c2)c(C)c1[N+](=O)[O-]	G9a inh inconclusive
Cc1cccc(/C=N/n2c(-c3cc(-c4ccccc4)n[nH]3)n[nH]c2=S)c1	JMJD2A Tudor 79µM, HP1b binding inh inconclusive, G9a inh 1.6µM
Cc1cccc(C)c1OCCCn1ccnc1	JMJD2A Tudor 25µM, HP1b binding inh inconclusive, BAZ2B block inconclusive (no result: G9a inh)
CC(C)(C)c1ccccc1Nc1nc(C#N)nc(NC2CCCC2)n1	none (no result: GLS inhibitor, HP1b binding inh, BAZ2B block, G9a inh)
COc1ccc(OC)c(CCNC(=O)Cn2nc(C)c3c(C)n(-c4ccc(C)cc4)nc3c2=O)c1	BAZ2B block 50µM (no result: G9a inh)
Cc1nc(-c2ccc(C)c(S(=O)(=O)N3CCC(C(=O)NCc4ccc(F)cc4)CC3)c2)no1	none
Oc1ccccc1N1CCN(CC(O)COCc2ccccc2Cl)CC1 (stereo unspecified)	JMJD2A Tudor 20µM, HP1b binding inh inconclusive, BAZ2B block 50µM, G9a inh 10µM
O=c1nc(N2CCCC2)nc(N2CCCC2)[nH]1	none
COc1cccc(C(=O)NCC(c2ccc(N(C)C)cc2)N2CCc3ccccc32)c1OC (stereo unspecified)	JMJD2A Tudor 10µM, HP1b binding inh inconclusive, BAZ2B block 14µM
CN(CC(=O)Nc1cccc(F)c1)C(=O)CN1C(=O)C2CCCCC2C1=O (stereo unspecified)	none
NNS(=O)(=O)c1ccc(N2CCCC2=O)c([N+](=O)[O-])c1	JMJD2A Tudor 25µM, G9a inh 10µM
CCc1nn(CC(=O)NCCCN2CCN(C)CC2)c(=O)c2cc3sccc3n12	none (no result: G9a inh)
COc1ccc(S(=O)NC2CCCCC2)c(OC)c1C (stereo unspecified)	JMJD2A Tudor inconclusive, G9a inh 32µM
CC(=O)N1CCN(CC(=O)Nc2sccc2C#N)CC1	JMJD2A Tudor 56µM
Cc1ccccc1OCC(=O)N(Cc1ccc(N(C)C)cc1)C1CCS(=O)(=O)C1 (stereo unspecified)	JMJD2A Tudor inconclusive, G9a inh 32µM
COc1ccc(CCNc2oc(COc3ccccc3F)nc2C#N)cc1OC	HP1b binding inh inconclusive, BAZ2B block inconclusive, G9a inh 45µM
Cc1nccc2oc(=O)c(NC(=O)c3ccc(Cl)cc3)cc12	none
CN1c2ccccc2-c2nc3ccccc3n2C1c1ccccn1 (stereo unspecified)	BAZ2B block inconclusive, G9a inh 50.1µM
CCN(CC)CCNC(=O)c1ccc(NC(=O)c2cc(-c3ccco3)nc3ccccc23)cc1	JMJD2A Tudor inconclusive, BAZ2B block 32µM, G9a inh 32µM
CN(C)CCCn1c(SCC(=O)Nc2nc(-c3cccc(Br)c3)cs2)nc2ccccc2c1=O	JMJD2A Tudor 39.8µM, HP1b binding inh inconclusive, BAZ2B block inconclusive, G9a inh inconclusive
NC(=O)COC(=O)c1cccc(S(=O)(=O)N2CCN(c3ccccc3)CC2)c1	none
CC1(C)CC(=O)C2=C(C1)NC(SCC(=O)Nc1ccccc1)=C(C#N)C21CCCCC1	G9a inh inconclusive
CCCC12CN3CC(CCC)(CN(C1)C3c1ccc(OCc3ccccc3)cc1)C2=O (stereo unspecified)	none
c1ccc(-c2ccncc2)nc1	none
COC(=O)C(Cc1c[nH]c2ccccc12)NC(=O)c1cc(-c2ccc(OC)c(OC)c2)oc1C (stereo unspecified)	JMJD2A Tudor 50µM, G9a inh 50µM
O=C(Cn1nc(C(=O)O)c2ccccc2c1=O)Nc1cccc(S(=O)(=O)N2CCCC2)c1	G9a inh inconclusive
COCCNC(=O)c1c[nH]c2ccc(S(=O)(=O)N(C)c3ccc(C)c(C)c3)cc2c1=O	none
Cc1ccc(Nc2nc(N)nc(CN3CCN(C)CC3)n2)cc1C	G9a inh inconclusive (no result: JMJD2A Tudor, GLS inhibitor, HP1b binding inh)
